Inconclusive results are not listed. A call without a number means that no potency is given here. Values without a mark were called inactive. Calls of active or inactive are those of the source. The call rests on the fitted dose curve; in most records, active means well fitted curve in the direction sought with a large enough effect; inconclusive means small, poorly fitted or top-dose-only effect, or another doubt; inactive means no such curve, though single readings can be large; an effect the other way counts as inactive or inconclusive.
What was measured:
MKL-1 = assay: qHTS assay to identify novel small-molecules to repurpose for Merkel cell carcinoma treatment (AID 1296009); settings: MCC and control cell lines, CellTiter-Glo viability, 72 h; series mostly up to 46 µM; further: nearly all actives have a fitted effect of over 60% in size; further: potency means the concentration at half of the fitted maximal effect
Outline: (§1)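 Cells exposed to NPC (8-point) and MIPE (11-point) compound dilutions for 72 hr at 37 degree celsius; viability read by CellTiter-Glo luminescence, normalized to no-cell and DMSO in-plate controls.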

MKL-2 = assay: as above; settings: MCC and control cell lines, CellTiter-Glo viability, 72 h; series mostly up to 46 µM
Outline: as §1

UISO = assay: as above; settings: MCC and control cell lines, CellTiter-Glo viability, 72 h; series mostly up to 46 µM
Outline: as §1

C33A = assay: Primary qHTS to identify gynecologic anti-cancer compounds using libraries of approved drugs and bioactive compounds (AID 1345084); settings: Gynecologic cancer cell panel viability, ATPlite luminescence, 48 h; series mostly up to 57.5 µM; further: nearly all actives have a fitted effect of over 55% in size; further: potency means the concentration at half of the fitted maximal effect
Outline: (§2)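 Luminescence from the ATPlite ATP-monitoring reagent indicates viable cell number; lower signal means cytotoxicity. Cells received compound 16 h after seeding and were exposed for 48 h across five concentrations.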

CASKI = assay: as above; settings: Gynecologic cancer cell panel viability, ATPlite luminescence, 48 h; series mostly up to 57.5 µM
Outline: as §2

Es-2 = assay: as above; settings: Gynecologic cancer cell panel viability, ATPlite luminescence, 48 h; series mostly up to 57.5 µM
Outline: as §2

HeLa = assay: as above; settings: Gynecologic cancer cell panel viability, ATPlite luminescence, 48 h; series mostly up to 57.5 µM
Outline: as §2

Hek293T = assay: as above; settings: Gynecologic cancer cell panel viability, ATPlite luminescence, 48 h, control line for the selectivity index; series mostly up to 57.5 µM
Outline: as §2

JEG-3 = assay: as above; settings: Gynecologic cancer cell panel viability, ATPlite luminescence, 48 h; series mostly up to 57.5 µM
Outline: as §2

OV90 = assay: as above; settings: Gynecologic cancer cell panel viability, ATPlite luminescence, 48 h; series mostly up to 57.5 µM
Outline: as §2

PA-1 = assay: as above; settings: Gynecologic cancer cell panel viability, ATPlite luminescence, 48 h; series mostly up to 57.5 µM
Outline: as §2

SKOV3 = assay: as above; settings: Gynecologic cancer cell panel viability, ATPlite luminescence, 48 h; series mostly up to 57.5 µM
Outline: as §2

Tov-21-G = assay: as above; settings: Gynecologic cancer cell panel viability, ATPlite luminescence, 48 h; series mostly up to 57.5 µM
Outline: as §2

Tov112D = assay: as above; settings: Gynecologic cancer cell panel viability, ATPlite luminescence, 48 h; series mostly up to 57.5 µM
Outline: as §2

WaGa = assay: qHTS assay to identify novel small-molecules to repurpose for Merkel cell carcinoma treatment (AID 1296009); settings: MCC and control cell lines, CellTiter-Glo viability, 72 h; series mostly up to 46 µM; further: nearly all actives have a fitted effect of over 60% in size; further: potency means the concentration at half of the fitted maximal effect
Outline: as §1

[1] = Drug repurposing screens with cells derived from glioblastoma tumor samples (AID 1345199); settings: GBM patient neurospheres viability, ATP luminescence, 48 h; further: nearly all actives have a fitted effect of over 40% in size; further: potency means the concentration at half of the fitted maximal effect
Outline: (§3)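 Four patient lines of CD133+ GBM neurospheres were screened at several concentrations; hits were retested in those lines plus three slower-growing GBM lines, using 48-hour treatment and ATP-based viability.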

astro = assay: as above; settings: viability, ATP luminescence, 48 h; series mostly up to 45.9 µM
Outline: as §3

CAOV3 = assay: Primary qHTS to identify gynecologic anti-cancer compounds using libraries of approved drugs and bioactive compounds (AID 1345084); settings: Gynecologic cancer cell panel viability, ATPlite luminescence, 48 h; series mostly up to 57.5 µM; further: nearly all actives have a fitted effect of over 55% in size; further: potency means the concentration at half of the fitted maximal effect
Outline: as §2

[2] = qHTS assay to identify inhibitors of the type 1 interferon - major histocompatibility complex class I in skeletal muscle: Counter screen cell viability and HiBit confirmation (AID 1347412); settings: iHSKM muscle cells + IFN-b, HiBiT or CellTiter-Glo, 24 h; Viability; at 45.9 µM (top of the series); further: nearly all actives have a fitted effect of over 60% in size
Outline: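 After 24 h with human IFN-beta (4 ng/ml) and compound titrations (top 46 uM final, 1:3, 12 points), HLA-B HiBit myoblasts were lysed for either Nano-Glo HiBiT luminescence or CellTiter Glo viability on paired plates.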

[3] = at 45.9 µM (top of the series), tumour line B
[4] = at 45.9 µM (top of the series), tumour line D
[5] = at 46.1 µM (top of the series), tumour line C

CS(=O)c1ccc(-c2nc(-c3ccc(F)cc3)c(-c3ccncc3)[nH]2)cc1 (configuration not stated)
Potency (MKL-1): inactive | Potency (MKL-2): inactive | Potency (UISO): inactive | Potency (C33A): inactive | Potency (CASKI): inactive | Potency (Es-2): inactive | Potency (HeLa): inactive | Potency (Hek293T): inactive | Potency (JEG-3): inactive | Potency (OV90): inactive | Potency (PA-1): inactive | Potency (SKOV3): inactive | Potency (Tov-21-G): inactive | Potency (Tov112D): inactive

NC(=O)c1cnc(-c2ccc(C3(N)CCC3)cc2)c(-c2ccccc2)c1
Potency (MKL-1): inactive | Potency (MKL-2): inactive | Potency (UISO): inactive | Potency (WaGa): inactive | Potency (Es-2): inactive | Potency (HeLa): inactive | Potency (Hek293T): inactive | Potency (JEG-3): inactive | Potency (SKOV3): 28.2 µM (active) | Potency (Tov112D): inactive

CN1[C@@H]2CCC[C@@H]1CC(NC(=O)c1nn(C)c3ccccc13)C2 (some centres not stated)
Potency (MKL-1): inactive | Potency (MKL-2): inactive | Potency (UISO): inactive | Potency (WaGa): inactive | activity, negative = cell killing [1, 3]: 0.357% | activity, negative = cell killing [1, 4]: 2.65% | activity, negative = cell killing [1, 5]: -11.6% | Potency ([1]; tumour line A): 12.6 µM (active) | Potency (astro): inactive

CN1C[C@H]2c3ccccc3Oc3ccc(Cl)cc3[C@@H]2C1
Potency (MKL-1): inactive | Potency (MKL-2): inactive | Potency (UISO): inactive | Potency (WaGa): inactive | Potency (C33A): inactive | Potency (CASKI): inactive | Potency (HeLa): inactive | Potency (JEG-3): inactive | Potency (PA-1): inactive | Potency (Tov-21-G): inactive | Potency (Tov112D): inactive | activity, negative = cell killing [1, 3]: -17.5% | Potency ([1]; tumour line A): 10 µM (active)

Cc1ccccc1C(C(=O)NC1CCCCC1)N(C(=O)Cn1ccnc1C)c1cccc(F)c1 (configuration not stated)
Potency (MKL-1): inactive | Potency (MKL-2): inactive | Potency (UISO): inactive | Potency (WaGa): inactive | Potency (C33A): inactive | Potency (CASKI): inactive | Potency (Es-2): inactive | Potency (HeLa): inactive | Potency (Hek293T): inactive | Potency (JEG-3): inactive | Potency (OV90): inactive | Potency (PA-1): inactive | Potency (SKOV3): inactive | Potency (Tov-21-G): inactive | Potency (Tov112D): inactive

C[N+]1(C)[C@@H]2CC(OC(=O)[C@H](CO)c3ccccc3)C[C@H]1[C@H]1O[C@@H]12 (some centres not stated)
Potency (MKL-1): inactive | Potency (MKL-2): inactive | Potency (UISO): inactive | Potency (WaGa): inactive | activity, negative = cell killing [1, 3]: -9.31% | activity, negative = cell killing [1, 4]: -20.1% | activity, negative = cell killing ([1]; at 46 µM (top of the series), tumour line A): -28.4% | activity, negative = cell killing [1, 5]: -22.8% | Potency (astro): inactive

CNC(=O)c1ccc2cc(C3(O)CCn4cncc43)ccc2c1 (configuration not stated)
Potency (MKL-1): inactive | Potency (MKL-2): inactive | Potency (UISO): inactive | Potency (WaGa): inactive | Potency (C33A): inactive | Potency (CASKI): inactive | Potency (Es-2): inactive | Potency (HeLa): inactive | Potency (Hek293T): inactive | Potency (JEG-3): inactive | Potency (OV90): inactive | Potency (PA-1): inactive | Potency (SKOV3): inactive | Potency (Tov-21-G): inactive | Potency (Tov112D): inactive

CCn1cc(C(=O)O)c(=O)c2ccc(C)nc21
Potency (MKL-1): inactive | Potency (MKL-2): inactive | Potency (UISO): inactive | Potency (WaGa): inactive | Potency (C33A): inactive | Potency (CAOV3): inactive | Potency (CASKI): inactive | Potency (Es-2): inactive | Potency (HeLa): inactive | Potency (Hek293T): inactive | Potency (JEG-3): inactive | Potency (OV90): inactive | Potency (SKOV3): inactive | Potency (Tov-21-G): inactive | Potency (Tov112D): inactive | activity, negative = cell killing [1, 3]: -0.634% | activity, negative = cell killing [1, 4]: -3.73% | activity, negative = cell killing [1, 5]: -15.1% | Potency (astro): inactive

COc1ccc2cccc(CCNC(C)=O)c2c1
Potency (MKL-1): inactive | Potency (MKL-2): inactive | Potency (UISO): inactive | Potency (WaGa): inactive | Potency (C33A): inactive | Potency (CASKI): inactive | Potency (Es-2): inactive | Potency (HeLa): inactive | Potency (Hek293T): inactive | Potency (JEG-3): inactive | Potency (OV90): inactive | Potency (PA-1): inactive | Potency (SKOV3): inactive | Potency (Tov-21-G): inactive | Potency (Tov112D): inactive

COc1cc2c(cc1OC)CN(CCc1ccc(NC(=O)c3cc(OC)c(OC)cc3NC(=O)c3cnc4ccccc4c3)cc1)CC2
Potency (MKL-1): inactive | Potency (MKL-2): inactive | Potency (UISO): inactive | Potency (WaGa): inactive | Potency (PA-1): 11.2 µM (active)

CC(C(=O)O)c1ccc(-c2ccccc2)c(F)c1 (configuration not stated)
Potency (MKL-1): inactive | Potency (MKL-2): inactive | Potency (UISO): inactive | Potency (WaGa): inactive | activity, negative = cell killing ([1]; at 20 µM (top of the series), tumour line C): -24.7% | activity, negative = cell killing ([1]; at 21.2 µM (top of the series), tumour line B): -12.6% | activity, negative = cell killing ([1]; at 21.2 µM (top of the series), tumour line D): -11% | activity, negative = cell killing ([1]; at 21.3 µM (top of the series), tumour line A): -20.3% | Potency (astro): inactive

O=C(NC1CCOCC1)c1ccc(-c2cc(-c3cn[nH]c3-c3ccccn3)ccn2)cc1
Potency (MKL-1): inactive | Potency (MKL-2): inactive | Potency (UISO): inactive | Potency (WaGa): inactive | Potency (C33A): inactive | Potency (CASKI): inactive | Potency (Es-2): inactive | Potency (HeLa): inactive | Potency (Hek293T): inactive | Potency (JEG-3): inactive | Potency (OV90): inactive | Potency (PA-1): inactive | Potency (SKOV3): inactive | Potency (Tov-21-G): inactive | Potency (Tov112D): inactive

CO[C@H]1C(=O)[C@]2(C)[C@@H](OC)C[C@H]3OC[C@@]3(OC(C)=O)[C@H]2[C@H](OC(=O)c2ccccc2)[C@]2(O)C[C@H](OC(=O)[C@H](O)[C@@H](NC(=O)OC(C)(C)C)c3ccccc3)C(C)=C1C2(C)C
Potency (MKL-1): inactive | Potency (MKL-2): inactive | Potency (UISO): inactive | Potency (WaGa): inactive | activity change, negative = inhibition [2]: -18.6%

Cc1cccc(Nc2nc(-c3ccncc3)cs2)c1
Potency (MKL-1): inactive | Potency (MKL-2): inactive | Potency (UISO): 0.935 µM (active) | Potency (WaGa): inactive | Potency (C33A): inactive | Potency (CAOV3): inactive | Potency (Es-2): inactive | Potency (HeLa): inactive | Potency (Tov-21-G): inactive

— PubChem BioAssay (NCATS)
